Source: PubChem
ALDH1A1 block: qHTS Assay for Inhibitors of Aldehyde Dehydrogenase 1 (ALDH1A1); Purified ALDH1A1, NADH fluorescence, propionaldehyde substrate; Potency, µM (highest dose often 75.3 µM), inactives show at the highest dose activity, negative = inhibition, actives largely listed as inhibitors; Aldehyde dehydrogenase 1A1 (Homo sapiens), P00352; actives 7.3% (n = 220,000);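 further: potency means the concentration at half of the fitted maximal effect; plate controls were no enzyme wells and a reference inhibitor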
PNC inhibitor: High Content Assay for Compounds that inhibit the Assembly of the Perinucleolar Compartment. PC3M PTB-GFP, PNC prevalence imaging, 16 h; hits give low values. activity change (PNC), negative = inhibition, % at 10 µM. actives 3.1% (n = 140,000). AID 2417, 2010;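 active means readout at or below -70, meaning at least 70% loss of cells showing the perinucleolar compartment, a nuclear body marking cancer cells; inconclusive means readout between -30 and a set limit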;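 further: plate controls were DMSO wells for no effect and camptothecin positive control wells for full effect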
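Read-out is percentage of cells bearing a perinucleolar compartment, from automated 20x imaging of fixed, Hoechst-stained PC3M PTB-GFP cells. Cells were seeded 4 h, then exposed 16 h to compound (23 nl of library stock) in duplicate plates.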
IMPase Li inh: qHTS Assay for Identifying the Cell-Membrane Permeable IMPase Inhibitors: Potentiation with Lithium. CHO-M1 cells, IP1 TR-FRET (IP-One), carbachol + lithium. Potency, µM (series often up to 59.4 µM), without a hit: at the highest dose activity, negative = IMPase inhibition, usual class: inhibitors. actives 0.35% (n = 210,000). AID 1457, 2008; active means well fitted curve in the direction sought with a large enough effect; inconclusive means small, poorly fitted or top-dose-only effect, or another doubt; inactive means no such curve, though single readings can be large; an effect the other way counts as inactive or inconclusive;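 further: IP1 builds up when IMPase is blocked and the TR-FRET signal falls; potency means the concentration at half of the fitted maximal effect; plate controls were basal vehicle for no effect and high inhibitor control for full effect; nearly all actives have a fitted effect of over 50% in size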
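CHO-M1, 2000 cells/well, 16–30 h culture; cpd + low Li+, 30 min 37C; lysis with d2-IP1/Eu-anti-IP1 Ab, 10 min RT; TR-FRET 665/620 ratio and 620 channel; AC50 via Hill.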
12-hLO inh: qHTS Assay for Inhibitors of 12-hLO (12-human lipoxygenase); actives 0.12% (n = 150,000); Polyunsaturated fatty acid lipoxygenase ALOX12 (Homo sapiens), P18054; Potency, µM (series often up to 57.1 µM), inactives show at the top dose activity change, negative = inhibition, most hits filed as inhibitors; purified 12-hLO, xylenol orange hydroperoxide absorbance; AID 1452, 2008; active means well fitted curve in the direction sought with a large enough effect; inconclusive means small, poorly fitted or top-dose-only effect, or another doubt; inactive means no such curve, though single readings can be large; an effect the other way counts as inactive or inconclusive; further: potency means the concentration at half of the fitted maximal effect; nearly all actives have a fitted effect of over 55% in size
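Purified human 12hLO (150 nM final) was preincubated with compounds for 15 min at room temperature in 25 mM Hepes pH 7.0, 0.01% Triton X-100, then reacted with 40 uM arachidonic acid for 30 min. Hydroperoxide was detected with ferrous iron/xylenol orange.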
HPGD block: qHTS Assay for Inhibitors of HPGD (15-Hydroxyprostaglandin Dehydrogenase); purified HPGD, NADH fluorescence kinetic, PGE2 substrate; Potency, µM, for inactives: top-dose activity change, negative = inhibition, usual class: inhibitors; actives 4.3% (n = 150,000); further: potency means the concentration at half of the fitted maximal effect
Target sequence (P15428 whole entry, looked up): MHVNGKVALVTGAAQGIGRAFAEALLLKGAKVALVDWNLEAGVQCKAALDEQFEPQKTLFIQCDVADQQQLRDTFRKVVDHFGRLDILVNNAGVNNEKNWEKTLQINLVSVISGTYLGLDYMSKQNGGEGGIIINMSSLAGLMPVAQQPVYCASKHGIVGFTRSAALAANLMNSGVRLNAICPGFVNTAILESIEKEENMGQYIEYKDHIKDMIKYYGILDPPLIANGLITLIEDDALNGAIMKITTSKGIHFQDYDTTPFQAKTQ
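NADH formation kinetics: reaction with 30 uM PGE2 and 1 mM NAD+ (final), 20 nM enzyme, Tris-HCl pH 8 with Tween 20, after 15 min compound preincubation at room temperature. Fluorescence change, last versus first of five reads.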
IMPase cell inh: qHTS Assay for Identifying the Cell-Membrane Permeable IMPase Inhibitors; CHO-M1 cells, IP1 accumulation, HTRF TR-FRET ratio; inhibition (IP1 accumulation), % at 46.1 µM; 120,000 tested, under 10 active; active means well fitted curve in the direction sought with a large enough effect in the signal ratio, not every such curve was filed as active; inconclusive means small, poorly fitted or top-dose-only effect, or a change in a side signal; inactive means no such curve, though single readings can be large or run the other way; the % refers to the signal ratio;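 further: cells stimulated with carbachol in lithium chloride buffer; plate controls were DMSO basal wells for no effect and reference inhibitor wells for full effect; higher means more IMPase inhibition seen as more IP1 and lower FRET ratio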
Target sequence (P97697 whole entry, looked up): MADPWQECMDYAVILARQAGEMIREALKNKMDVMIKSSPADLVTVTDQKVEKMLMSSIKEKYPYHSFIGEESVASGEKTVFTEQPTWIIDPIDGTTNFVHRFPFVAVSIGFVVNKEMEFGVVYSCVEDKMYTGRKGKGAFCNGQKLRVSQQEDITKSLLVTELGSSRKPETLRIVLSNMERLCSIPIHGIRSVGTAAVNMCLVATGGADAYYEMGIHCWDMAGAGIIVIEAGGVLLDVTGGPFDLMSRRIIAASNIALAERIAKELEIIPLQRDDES
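In this qHTS, compounds (final up to 46 uM) act on CHO-M1 cells that are then activated through the M1 receptor with carbachol, in pH 7.4 buffer containing 50 mM LiCl, for 30 min. IP1 accumulation is quantified by the IP-One immunoassay.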
Numbers without * were called inactive; ? = inconclusive; . = no result given; [ ] = dose if it differs, or a comment. The list is not random: actives were taken first. Their share in the collection is about 11%. Unless noted, the call rests on the fitted dose curve; in most records, active means well fitted inhibition curve with a large enough effect (not every such curve was filed as active); inconclusive means small, poorly fitted or top-dose-only effect, or another doubt; inactive means no such curve, though single readings can be large or run the other way. Unless noted, on the % scale 0 is the no-effect control and ±100 the full control effect.

SMILES | ALDH1A1 block | PNC inhibitor | IMPase Li inh | 12-hLO inh | HPGD block | IMPase cell inh
O=C(NC1CC1)c1ccc(S(=O)(=O)NC2CCCCCC2)cc1 | -4.0% | -10.1 | 7.1%[38.3 µM] | -2.1% | -17.0% | 4.7
CCOc1ccccc1-n1c(C)cc(C=O)c1C | ? | . | 14.3% | . | . | .
CC(C)[C@@H](CC(=O)N[C@@H]1CCNC[C@H]1C(=O)N[C@H](CC(=O)N[C@@H](CCC(=O)O)CC(=O)O)Cc1ccccc1)NC(=O)C[C@H](Cc1ccccc1)NC(=O)[C@@H]1CNCC[C@H]1N | 1.1% | . | 28.3% | 6.2% | -9.2% | .
COc1ccc(CNC(=O)C/C(C)=N/NC(=O)C23CC4CC(CC(C4)C2)C3)cc1 | 14.1µM* | . | 12.1% | . | . | .
COCCN(CCOC)c1nc(C)nc2c1nc(-c1ccccc1)n2CCN(C)C | ? | . | -3.0% | 0.4% | ? | .
CCCc1c(C(=O)NNc2ccc(C)cc2)cnn1-c1ccccc1 | 14.1µM* | . | . | . | . | .
O=C(Nc1ccc(SC(F)F)cc1)C12CCC(CC1)C2 | -1.4% | -112.6* | -0.2% | -1.8% | -4.3% | -2.1
COc1ccccc1C1Nc2cccc3cccc(c23)N1 | ? | 39.9 | 33.6%[38.3 µM] | -7.6% | ? | 3.3
COC(=O)c1c(NC(=O)c2ccco2)sc(C(=O)N(C)C)c1C | ? | -100.0* | -0.7% | 10.6% | ? | -6.8
C=CCOc1c(Br)cc(CNc2ccc3[nH]c(=O)[nH]c3c2)cc1OCC | -2.7% | . | 9.7% | . | . | .
Cn1nnnc1SCC1=C(C(=O)O)N2C(=O)C(NC(=O)C3CC3c3ccccc3)C2SC1 (stereo not drawn) | 10µM* | . | -2.3% | . | . | .
COc1cc(/C=C/C(=O)OCC(=O)NC(=O)NC(C)C)ccc1OCC#N | ? | -85.1* | 2.8% | 2.6% | ? | .
O=C(Nc1ccc(N2CCOCC2)c2nonc12)C1CCCC1 | ? | -8.2 | 9.6%[38.3 µM] | -2.6% | -18.8% | 13.3
Clc1ccc2c(c1)[C@H]1OCC[C@H]1[C@@H](c1ccco1)N2 | ? | 59.8 | 0.1% | -5.9% | ? | -19.2
COC(=O)c1ccccc1NC(=O)C(=O)NCC1CCCO1 (stereo not drawn) | ? | -0.9 | -3.5% | 1.1% | -6.2% | 1.2
O=C1CN(C(=O)COC(=O)c2cccnc2Cl)c2ccccc2N1 | 6.1% | . | 0.4% | . | . | .
N#Cc1ccccc1Cn1cc(/C=C/[N+](=O)[O-])c2ccccc21 | 3.55µM* | -11.2 | 22.5% | -7.2% | 39.8µM* | .
CN(C)C1C(=O)C(C(N)=O)C(=O)C2(O)C(=O)C3C(=O)c4c(O)ccc(Cl)c4C(O)C3CC12 (stereo not drawn) | -7.3% | . | 10µM* | -2.2%[0.00818 µM] | -20.1% | .
CNCC(O)Cn1c(C(F)(F)F)nc2ccccc21 (stereo not drawn) | -3.2% | -100.0* | 5.3% | 1.4% | -6.3% | -9.3
CC1CCCC(NC(=O)COC(=O)c2ccc(N(C)C)cc2)C1C (stereo not drawn) | -8.3% | -6.6 | 35.1%[38.3 µM] | 8.0% | ? | -0.5
Cc1onc(-c2ccccc2)c1C(=O)Nc1cccnc1 | ? | ? | -9.2%[38.3 µM] | -2.7% | -8.1% | 3.8
Cc1ccc(N=Cc2ccc(N(C)C)cc2)cc1C | 0.562µM* | . | -5.5% | . | . | .
CN1CCN(C(=O)c2sc(=S)n(-c3ccccc3)c2N)CC1 | 3.16µM* | -96.8* | -7.9%[38.3 µM] | 0.0% | 7.94µM* | -4.0
Cn1cccc1/C=C1/SC(=O)N(CC(=O)N2CCCC2)C1=O | 3.3% | . | 5.2% | . | . | .
O=C(CCNc1cccc(Cl)c1)c1cccs1 | 1.26µM* | -5.4 | -1.5%[38.3 µM] | 3.5% | -12.3% | 10.4
SMILES | ALDH1A1 block | PNC inhibitor | IMPase Li inh | 12-hLO inh | HPGD block | IMPase cell inh
Cc1cccc(N(CC(=O)O)CC(=O)O)c1 | 5.6% | ? | 1.4% | -2.4% | 3.1% | .
Brc1c(CSc2nnc(-c3ccco3)o2)nc2ccccn12 | ? | ? | 11.0%[38.3 µM] | 7.5% | 7.94µM* | 7.8
CCOC(=O)C1=C(C)c2ccccc2N(C(=O)OC)C1(C)C(=O)OCC (stereo not drawn) | 31.6µM* | . | 18.7% | ? | ? | .
Cc1c(NC(=S)Nc2ccccc2C(F)(F)F)cccc1[N+](=O)[O-] | 22.4µM* | ? | . | 5.4% | . | -6.2
Cc1ccc2[nH]c(O)c(N=O)c2c1 | 31.6µM* | . | . | . | . | .
COc1ccccc1NC(=O)c1nnn(CC(=O)Nc2cccc(SC)c2)c1N | ? | ? | 6.31µM* | -5.2% | ? | -8.8
CCOc1ccc(OCCN2CCCCC2)cc1 | -5.7% | -87.6* | 3.2% | 0.2% | 0.2% | .
COc1ccccc1C1CCN(c2ccc([N+](=O)[O-])c(OC)c2)CC1 | 0.7% | . | . | . | . | .
Cc1ccc2nc3ccc(N4CCCCCCC4)nn3c(=O)c2c1 | 10µM* | ? | -22.4%[38.3 µM] | -2.9% | -27.3% | 6.4
COC(=O)C1=C(C)[C@H](O)[C@@H](C)[C@](C)(c2cc(OC)c(C)c(OC)c2COc2ccccc2)O1 | 8.6% | . | 11.3% | . | -5.6% | .
CC1=NN(Cc2ccccc2)C(=O)/C1=C\c1ccc(N(C)C)cc1 | 14.1µM* | 6.9 | 33.8%[38.3 µM] | -1.9% | -6.0% | 4.6
Cc1cccc(N2CCN(CCCNC(=O)c3nnc(Cc4c(F)cccc4Cl)o3)CC2C)c1 (stereo not drawn) | . | . | . | . | . | 1.4
CCCC[C@@H]1C[C@H]1C(NC(=O)c1ccccc1)c1ccc(-c2ccccc2)cc1 (stereo partly drawn) | -1.5% | . | -4.2% | -2.3% | -17.4% | .
CCCN(C#N)c1nc(NCC)nc(NC(C)C)n1 | 10µM* | -2.7 | -6.6%[38.3 µM] | -9.1% | -4.7% | 0.1
COc1ccccc1Nc1nc2c(s1)CCC2 | 17.8µM* | 78.1 | -5.7%[38.3 µM] | -9.1% | ? | 6.6
C/C(=N\NC(=S)NC1CCCCC1)c1ccccc1 | 0.1% | -100.0* | 0.5% | ? | -9.6% | .
NCCC(=O)N[C@H](Cc1cnc[nH]1)C(=O)O | 10.4% | . | 0.4% | 2.4% | -7.9% | .
CC(NC(=O)COC(=O)c1ccc([N+](=O)[O-])s1)c1ccccc1 (stereo not drawn) | ? | ? | -6.1% | 1.0% | -2.4% | -3.7
